High-throughput results (PubChem)
In the library only some 19% were active in any assay of this set; here they are far more common.
IL-1B inflam inh: inhibitors of inflammasome signaling (IL-1 beta secretion) | THP-1 LPS/ATP IL-1B secretion, AlphaLISA, 16 h; stronger effect = lower value | activity change, % at 57.5 µM | 360,000 compounds, 4.7% hits | AID 743279; in the data active = activity change below about -50%; inconclusive = mostly about -30% to -49%
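THP-1 cells pretreated 1 hr with compounds (up to 57.5 uM final), then stimulated with LPS (250 ng/mL final) plus ATP (1.25 mM final); secreted IL-1B measured by AlphaLISA after 16 hr, decreased signal indicating inhibition.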
TDP1 cell CPT: DT40-hTDP1 cell growth loss with CPT. Potency, µM (highest dose often 46.2 µM), most hits filed as inhibitors. 420,000 compounds, 12% hits. chicken DT40 Tdp1-/-;hTDP1 cells + 20 nM CPT, ATP luminescence, 48 h; note: nearly all actives have a fitted effect of over 55% in size
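Chicken DT40 Tdp1-/- cells complemented with human TDP1, 400 cells/well, exposed to compounds plus 20 nM camptothecin for at least 48 h at 37 C; viability read as ATP content by CellTiter-Glo luminescence.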
ELG1 DNA repair: inhibitors of ELG1-dependent DNA repair in HEK293T cells; Potency, µM (series often up to 46.1 µM), usual class: inhibitors; HEK293T ELG1-luciferase reporter, luminescence, 16 h; DNA damage induced by 5-fluorouridine; 330,000 compounds, 2.3% hits; note: nearly all actives have a fitted effect of over 55% in size
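5-Fluorouridine DNA damage + compound/DMSO, 2,000 cells/well, 16 h, 37 °C/5% CO2. ONE-Glo, 30 min RT, luminescence. Readout = decrease in reporter signal.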
HT1080-NT tox: kills 2HG-producing HT-1080-NT fibrosarcoma cells | Potency, µM (doses to about 46.1 µM), most hits filed as cytotoxic | AID 686970 | HT-1080-NT fibrosarcoma viability, CellTiter-Glo ATP luminescence, 48 h | 360,000 compounds, 1.6% hits;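 note: NT is the 2HG producing partner of a matched IDH1 knockdown line; nearly all actives have a fitted effect of over 55% in size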
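HT-1080-NT; 750 cells/well; 5% FBS RPMI; 48 h compound, 37 degrees C; CellTiter-Glo luminescence; curve fitting and curve-class assignment.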
HT1080 IDH1KD tx: kills HT-1080 cells with IDH1 knockdown. HT-1080 IDH1 knockdown viability, ATP luminescence, 48 h. Potency, µM (titrated, usually from 46.1 µM), usual class: cytotoxic. 360,000 compounds, 2% hits
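% activity derives from luminescence (CellTiter-Glo), normalised to DMSO and no-cell wells. HT-1080-IDH1KD cells, 750/well, had 48 h compound exposure at 37 °C.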
DT40 TDP1 no CPT: qHTS for Inhibitors of human tyrosyl-DNA phosphodiesterase 1 (TDP1): qHTS in cells in absence of CPT | DT40 Tdp1-/- hTDP1 cells, no CPT, ATP luminescence, 48 h | Potency, µM (series often up to 46.2 µM), hits mostly inhibitors | 420,000 compounds, 15% hits; note: nearly all actives have a fitted effect of over 55% in size
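Stably hTDP1-transfected Tdp1-null chicken DT40 cells were treated with library compounds minus camptothecin and grown for at least 48 hr at 37 °C, after which cellular ATP was quantified by luminescence.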
Hits are given with their value; . = inactive; ? = inconclusive; / = no result shown; [ ] = remark or other dose. Unless noted, calls come from the whole dose curve; as a rule, active = well fitted curve in the direction sought with a large enough effect; inconclusive = small, poorly fitted or top-dose-only effect, or another doubt; inactive = no such curve, though single readings can be large; an effect the other way counts as inactive or inconclusive.

SMILES	IL-1B inflam inh	TDP1 cell CPT	ELG1 DNA repair	HT1080-NT tox	HT1080 IDH1KD tx	DT40 TDP1 no CPT
O=C(Cc1cccs1)N1CCN=C1SCc1cccc(F)c1	.	.	.	.	.	.
CC1=NN(C(=O)Cc2ccc([N+](=O)[O-])cc2)C(O)(c2cccnc2)C1 (stereo not given)	.	18µM	.	?	?	?
CCOc1ccc(N2C(=O)CC(SCC(=O)O)C2=O)cc1 (stereo not given)	?	.	.	.	.	.
COc1cccc(NC(=O)c2ccccc2N2C(=O)C3C4C=CC(C5CC45)C3C2=O)c1 (stereo not given)	.	.	.	.	.	.
Cc1cc(C)cc(C(=O)NC(=S)Nc2ccc(-c3cc4ccccc4oc3=O)cc2)c1	.	?	.	.	.	?
COc1ccc(C=O)c2[nH]c3c(Cl)ncnc3c12	?	.	?	.	.	?
CCCCNC(=O)C1C(c2ccccc2)=Nc2ccccc2N1C(=O)c1ccc(C(F)(F)F)cc1 (stereo not given)	.	?	/	?	?	14.6µM
COc1cccc(OCc2cc(C3Nc4ccccc4C(=O)N3c3ccccc3)ccc2OC)c1 (stereo not given)	/	10µM	/	/	/	13µM
N#Cc1c(-c2ccc(F)cc2)ccnc1N1CCOCC1	.	.	?	.	.	.
CC(C)S(=O)(=O)c1oc(-c2ccc(F)cc2)nc1S(=O)(=O)c1ccccc1	/	0.73µM	/	/	/	0.46µM
Cc1nc(Cl)sc1C(=O)Nc1ccc(C(C)(C)C)cc1	-91	.	?	.	.	?
Cc1ccc(C)c(Nc2cc(C(=O)NCc3cccnc3)c3ccccc3n2)c1	-73.3	?	.	.	.	?
COc1ccc(NS(=O)(=O)c2cccc(C(=O)Nc3ccccc3C(=O)O)c2)cc1	.	.	.	.	.	.
CCOc1cccc(C(=O)N(Cc2ccc(CC)cc2)C2CCS(=O)(=O)C2)c1 (stereo not given)	/	18µM	/	/	/	?
COCCNC(=S)N1CCN(Cc2cccc(OC)c2)CC1	.	.	.	.	.	.
CC(=O)O/N=C(\N)c1cnn2c(C(F)(F)F)cc(C(F)(F)F)nc12	.	.	.	.	.	.
O=C(Cn1cnc2scc(-c3ccc(F)cc3)c2c1=O)NCC(c1ccco1)N1CCCC1 (stereo not given)	.	.	.	.	.	.
CCC(Oc1ccccc1)C(=O)Nc1cccc(OCc2cc(=O)n3cccc(C)c3n2)c1 (stereo not given)	/	23µM	/	/	/	16µM
Cc1cc(C)c2sc(NC(=O)C3CC3)nc2c1	.	.	?	.	.	?
COC(=O)C1CCN(Cc2cn(Cc3ccccc3)nc2-c2cc3ccccc3o2)CC1	.	?	?	.	.	25.9µM
COc1ccc(OC)c(NC(=O)CSC2=Nc3ccccc3C3=NC(CCC(=O)NC4CCCCC4)C(=O)N23)c1 (stereo not given)	/	.	/	/	/	.
O=C(OCc1ccccc1F)c1cc(S(=O)(=O)N2CCCCC2)ccc1N1CCOCC1	.	?	/	.	.	?
CC[C@H](C)NC(=O)CCCc1nnc2n(CCC(C)C)c(=O)c3sccc3n12	/	.	/	/	/	?
Cc1ccc(CN2CCN(C3CCN(C(=O)c4ccc(C)cc4)CC3)C(=O)C2=O)cc1	/	.	/	/	/	.
COc1ccc(Cc2nnc(SCC(=O)N3CCN(c4ccccc4)CC3)o2)cc1	.	23.1µM	?	.	.	23.1µM
COc1ccc(C2c3c(n(C)c4ccccc34)C(=O)N2CC(=O)Nc2ccc(Cl)cc2)cc1 (stereo not given)	/	18µM	/	/	/	?
CSCCC(C(=O)Nc1c(C)cccc1C)N1CCN(C/C=C/c2ccccc2)CC1 (stereo not given)	.	?	/	.	.	13µM
c1cc2c(cn1)cnc1cscc12	?	?	8.2µM	.	.	.
